# Experimental data from PMC5540273 (PLoS ONE, 2017).
# Tested on: T1, MST2
# T1 construct: gene STK3
# Settings: concentration: 1 μM, replicates: in singlicate; n = 1
# 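Further: KINOMEscan kinase panel screen.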
row,Structure (SMILES),%Inh [%]
1,CNCc1ccc2nc(NC(=O)c3ccc(C(C)(C)C)cc3)cn2c1,25
2,Cc1ccc(NC(=O)Nc2ccc(Cl)cc2)cc1-c1ccc(C(=O)Nc2ccncc2)cc1 [GSK1398472],0
3,Cn1cncc1-c1cc2c(Nc3ccc(OCc4ccccc4)cc3)ncnc2cn1 [GW281179],0
4,Fc1ccc(-c2nc3n(c2-c2ccncc2)CCS3)cc1 [GI98581],25
5,COc1ccc(CSc2nnc(-c3ccc4ncsc4c3)o2)cc1C(F)(F)F,0
6,Cc1ccc(NC(=O)Nc2ccccc2)cc1-c1ccc(C(=O)Nc2ccncc2)cc1 [GSK1398471],0
7,COc1ccc2cc(-c3nc(-c4ccccc4C(C)C)[nH]c3-c3ccncc3)ccc2c1 [SB-660566],58
8,O=C1NC(=O)C(c2ccc(Cl)cc2)=C1Nc1cccc(Cl)c1 [SB-317651],43
9,CC(C)c1cc(-c2ccc3c(N)n[nH]c3c2)nc(N)n1 [GSK2250882],0
10,Cc1c(Cn2c3ccccc3n3c(=O)cc(N4CCOCC4)nc23)cccc1C(F)(F)F [GSK2306394],12
11,COC(=O)C(Cc1ccccc1)NC(=O)NC1CCN(c2ccnc(Nc3ccc(F)cc3)n2)C1 (centres unmarked) [GSK1379714],0
12,CS(=O)(=O)Cc1ccc(Nc2nccc(-c3c(-c4cccc(NC(=O)C5CCCCC5)c4)nn4ncccc34)n2)cc1 [GSK350559],44
13,Nc1nccc(-c2c(-c3ccc(F)cc3)ncn2C2CCN(Cc3ccccc3)CC2)n1 [SB-219980],8
14,CC(C)c1ccc(O)cc1Nc1ccnc2ccc(C(F)(F)F)cc12 [GW482059],0
15,CNc1nc(-c2ccc3c(N)n[nH]c3c2)cc(N2C[C@@H](C(=O)NC3CCCCC3)OC[C@H]2C)n1 [GSK2375584],0
16,CCn1c(-c2ccccc2)nc2cnccc21 [SB-733416],6
17,CCCCc1nn2ncccc2c1-c1ccnc(NC2CC2)n1 [GW684374],15
18,Nc1cccc(-c2ccc3c(N)n[nH]c3c2)n1 [GSK2192730],21
19,CS(=O)(=O)CCNCc1nc(-c2ccc3ncnc(Nc4ccc(OCc5ccccc5)c(Cl)c4)c3c2)cs1.Cl [GW582764],0
20,COc1cccc(NC(=O)Nc2ccc(C)c(-c3ccc(C(=O)Nc4ccncc4)cc3)c2)c1 [GSK1398474],0
21,CC[C@@H]1CO[C@H](C(=O)Nc2ccccc2)CN1c1cc(-c2ccc3c(N)n[nH]c3c2)nc(NC)n1 [GSK2376236],10
22,COc1ccc(CSc2nnc(-c3ccc4nccn4c3)o2)cc1C(F)(F)F,0
23,Nc1ncnc2occ(-c3ccc4c(c3)CCN4C(=O)Cc3cc(F)ccc3F)c12 [GSK2645446],0

# Tested on: T2, MST3
# T2 construct: gene STK24
# Settings: concentration: 1 μM, replicates: in singlicate; n = 1
row,Structure (SMILES),%Inh [%]
1,COc1ccc(Nc2nccc(N3CCC(NC(=O)C(C)c4ccc(Cl)cc4)CC3)n2)cc1 (centres unmarked) [GSK1379812],0
2,CCc1ccc(-c2ccc3c(c2)-c2n[nH]cc2S(=O)(=O)N3C)cc1,0
3,CC(=O)c1c(C)c2cnc(Nc3ccc(N4CCNCC4)cn3)nc2n(C2CCCC2)c1=O,5
4,Cn1cncc1C(=O)NC1CCN(c2ccnc(Nc3ccc(F)cc3)n2)C1 (centres unmarked) [GSK1379717],0
5,CNc1cc(-c2ccc3c(N)n[nH]c3c2)nc(N)n1 [GSK2224810],24
6,CN1c2ccc(-c3ccc(C(N)=O)cc3)cc2-c2[nH]ncc2S1(=O)=O,0
7,COc1ccc(-c2coc3ccc(-c4nnc(C)o4)cc23)cc1,0
8,Cc1ccc(NC(=O)Nc2ccccc2F)cc1-c1ccc(C(=O)Nc2ccncc2)cc1 [GSK1398477],0
9,O=C(Nc1n[nH]c2nc(-c3ccco3)c(Br)cc12)C1CCN(Cc2ccccc2)C1.O=C(O)[C@H](O)[C@@H](O)C(=O)O (centres unmarked) [SB-742034],13
10,FC(F)(F)c1ccccc1-c1cc(-c2c[nH]nc2-c2ccccn2)ccn1 [GW679396],5
11,COc1nccc(-c2c(-c3ccc(F)cc3)ncn2CCCN2CCOCC2)n1 [SB-282852],0
12,COc1cccc(CNC(=O)NC2CCN(c3ccnc(Nc4ccc(F)cc4)n3)C2)c1 (centres unmarked) [GSK1379723],0
13,COC(=O)C(NC(=O)NC1CCN(c2ccnc(Nc3ccc(F)cc3)n2)C1)c1ccccc1 (centres unmarked) [GSK1379712],3
14,CNCc1ccc2nc(NC(=O)c3ccc(C(C)(C)C)cc3)cn2c1,7
15,Cc1ccc(NC(=O)Nc2ccc(Cl)cc2)cc1-c1ccc(C(=O)Nc2ccncc2)cc1 [GSK1398472],0
16,Cn1cncc1-c1cc2c(Nc3ccc(OCc4ccccc4)cc3)ncnc2cn1 [GW281179],0
17,Fc1ccc(-c2nc3n(c2-c2ccncc2)CCS3)cc1 [GI98581],0
18,COc1ccc(CSc2nnc(-c3ccc4ncsc4c3)o2)cc1C(F)(F)F,0

row,Structure (SMILES),%Inh [%]
1,Cc1ccc(NC(=O)Nc2ccccc2)cc1-c1ccc(C(=O)Nc2ccncc2)cc1 [GSK1398471],0
2,COc1ccc2cc(-c3nc(-c4ccccc4C(C)C)[nH]c3-c3ccncc3)ccc2c1 [SB-660566],0
3,O=C1NC(=O)C(c2ccc(Cl)cc2)=C1Nc1cccc(Cl)c1 [SB-317651],13
4,CC(C)c1cc(-c2ccc3c(N)n[nH]c3c2)nc(N)n1 [GSK2250882],8
5,Cc1c(Cn2c3ccccc3n3c(=O)cc(N4CCOCC4)nc23)cccc1C(F)(F)F [GSK2306394],2
6,COC(=O)C(Cc1ccccc1)NC(=O)NC1CCN(c2ccnc(Nc3ccc(F)cc3)n2)C1 (centres unmarked) [GSK1379714],3
7,CS(=O)(=O)Cc1ccc(Nc2nccc(-c3c(-c4cccc(NC(=O)C5CCCCC5)c4)nn4ncccc34)n2)cc1 [GSK350559],3
8,Nc1nccc(-c2c(-c3ccc(F)cc3)ncn2C2CCN(Cc3ccccc3)CC2)n1 [SB-219980],0
9,CC(C)c1ccc(O)cc1Nc1ccnc2ccc(C(F)(F)F)cc12 [GW482059],0
10,CNc1nc(-c2ccc3c(N)n[nH]c3c2)cc(N2C[C@@H](C(=O)NC3CCCCC3)OC[C@H]2C)n1 [GSK2375584],18
11,CCn1c(-c2ccccc2)nc2cnccc21 [SB-733416],0
12,CCCCc1nn2ncccc2c1-c1ccnc(NC2CC2)n1 [GW684374],0
13,Nc1cccc(-c2ccc3c(N)n[nH]c3c2)n1 [GSK2192730],9
14,CS(=O)(=O)CCNCc1nc(-c2ccc3ncnc(Nc4ccc(OCc5ccccc5)c(Cl)c4)c3c2)cs1.Cl [GW582764],0
15,COc1cccc(NC(=O)Nc2ccc(C)c(-c3ccc(C(=O)Nc4ccncc4)cc3)c2)c1 [GSK1398474],10
16,CC[C@@H]1CO[C@H](C(=O)Nc2ccccc2)CN1c1cc(-c2ccc3c(N)n[nH]c3c2)nc(NC)n1 [GSK2376236],0
17,COc1ccc(CSc2nnc(-c3ccc4nccn4c3)o2)cc1C(F)(F)F,15
18,Nc1ncnc2occ(-c3ccc4c(c3)CCN4C(=O)Cc3cc(F)ccc3F)c12 [GSK2645446],13
